Assay outcomes: PubChem, National Center for Advancing Translational Sciences (NCATS)
JMJD2A Tudor inh: blocks the human JMJD2A Tudor domain. AID 504339. hit rate 4.4% among 390,000. AlphaScreen JMJD2A-Tudor / H3K4me3 peptide binding. O75164. Potency, µM (top dose mostly 114 µM), without a hit: at the top dose activity change, negative = inhibition, usual class: inhibitors; also: potency is read from the fitted curve at half-maximal effect; % is scaled to controls: 0 for no effect and ±100 for the full control effect; nearly all actives have a fitted effect of over 50% in size
Target sequence (O75164 whole entry, looked up, the tested form may be a part): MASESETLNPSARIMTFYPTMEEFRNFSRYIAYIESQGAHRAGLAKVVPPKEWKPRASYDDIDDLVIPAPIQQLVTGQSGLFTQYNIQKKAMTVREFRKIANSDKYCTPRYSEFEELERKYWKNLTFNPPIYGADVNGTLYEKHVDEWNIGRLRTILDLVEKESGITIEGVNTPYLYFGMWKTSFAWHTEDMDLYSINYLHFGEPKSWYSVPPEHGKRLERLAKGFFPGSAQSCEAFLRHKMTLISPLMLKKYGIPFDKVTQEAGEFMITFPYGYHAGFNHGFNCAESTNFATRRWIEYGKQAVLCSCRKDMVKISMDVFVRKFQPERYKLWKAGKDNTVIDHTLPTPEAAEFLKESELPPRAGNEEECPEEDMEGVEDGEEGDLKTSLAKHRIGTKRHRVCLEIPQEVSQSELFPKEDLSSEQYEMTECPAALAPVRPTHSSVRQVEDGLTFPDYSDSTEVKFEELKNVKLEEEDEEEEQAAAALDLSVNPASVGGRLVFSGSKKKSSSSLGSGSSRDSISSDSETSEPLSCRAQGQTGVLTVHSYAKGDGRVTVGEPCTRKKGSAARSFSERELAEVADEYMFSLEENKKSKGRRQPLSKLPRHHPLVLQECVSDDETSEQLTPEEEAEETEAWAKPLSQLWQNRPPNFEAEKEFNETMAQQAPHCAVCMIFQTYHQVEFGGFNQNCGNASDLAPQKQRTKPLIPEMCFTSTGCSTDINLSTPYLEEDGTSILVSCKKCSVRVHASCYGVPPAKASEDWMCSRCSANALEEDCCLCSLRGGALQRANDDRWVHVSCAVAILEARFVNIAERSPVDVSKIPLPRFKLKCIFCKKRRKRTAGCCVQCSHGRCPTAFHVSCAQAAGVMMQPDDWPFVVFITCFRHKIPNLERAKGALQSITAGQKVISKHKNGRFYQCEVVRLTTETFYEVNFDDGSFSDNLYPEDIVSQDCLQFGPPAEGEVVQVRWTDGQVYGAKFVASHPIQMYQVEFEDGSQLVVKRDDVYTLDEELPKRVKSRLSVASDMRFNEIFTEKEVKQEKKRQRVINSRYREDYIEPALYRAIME
CtBP-E1A blk: blocks the CtBP interaction with E1A | AlphaScreen GST-E1A/His-CtBP binding, 1536-well; hits give low values | activity change, % (concentration not given with the values) | hit rate 0.49% among 340,000; in the data active = activity change below about -65%; inconclusive = mostly about -30% to -63%; also: % is scaled to controls: 0 for no effect and ±100 for the full control effect
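In 5 uL wells, 23 nL compound meets equimolar GST-E1A and His-CtBP (5X stock 125 nM each) for 2 h, 37 °C. Beads (5X, 50 ug/mL) then 1 h, 37 °C, dark.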
G9a block: inhibitors of human histone lysine methyltransferase G9a; G9a H3K9 monomethylation, AlphaScreen, 2 h; Potency, µM (series often up to 102 µM), inactives show at the top dose activity, negative = inhibition, hits mostly inhibitors; hit rate 8.8% among 350,000; AID 504332; also: potency is read from the fitted curve at half-maximal effect; % is scaled to controls: 0 for no effect and ±100 for the full control effect; nearly all actives have a fitted effect of over 75% in size
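G9a (20 nM) preincubated 15 min RT with compounds, then 500 nM biotinylated H3K9 peptide and 20 uM SAM added; 2 h RT reaction. Monomethyl-H3K9 product detected by AlphaScreen with anti-H3K9me1 antibody, streptavidin donor and anti-rabbit IgG acceptor beads.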
HP1b binding inh: HP1-beta chromodomain-methylated histone interaction inhibition; AlphaScreen HP1-beta / biotin-H3K9me3 peptide binding; Potency, µM (series often up to 114 µM), without a hit: at the top dose activity change, negative = inhibition, hits mostly inhibitors; hit rate 0.56% among 390,000; also: potency is read from the fitted curve at half-maximal effect; nearly all actives have a fitted effect of over 70% in size
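AlphaScreen: HP1-beta (50 nM) preformed 30 min with biotin-H3(1-18)K9me3 peptide (50 nM) in PBS pH 7.4, 0.01% Tween-20. Compound added for 30 min at RT, then streptavidin donor/nickel chelate acceptor beads (10 ug/mL) for 30 min.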
Six1-Eya2 blk: blocks human Six1 binding to Eya2 | Q15475+O00167 | AlphaScreen GST-Six1/His-Eya2 binding, biochemical; hits give low values | activity change, % (concentration not given with the values) | hit rate 0.56% among 360,000 | AID 651725; in the data active = activity change below about -65%; inconclusive = mostly about -30% to -63%; also: % is scaled to controls: 0 for no effect and ±100 for the full control effect
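Six1/Eya2 binding was read as AlphaScreen signal after compounds were pinned into GST-Six1 plus His-tagged Eya2 (5X stock 250/500 nM) in pH 8.0 Tris/NaCl/TCEP buffer, beads added, then incubated 1 h, 37 C, dark.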
BAZ2B inh: inhibitors of human BAZ2B bromodomain | Q9UIF8 | Potency, µM (highest dose often 114 µM), inactives show at the top dose activity change, negative = inhibition, most hits filed as inhibitors | hit rate 4.4% among 360,000 | AlphaScreen BAZ2B-H3K14Ac peptide displacement | AID 504333; also: potency is read from the fitted curve at half-maximal effect; % is scaled to controls: 0 for no effect and ±100 for the full control effect; nearly all actives have a fitted effect of over 60% in size
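BAZ2B (50 nM) with biotin-H3(5-23)K14Ac peptide (50 nM) in PBS pH 7.4, 0.01% Tween-20, preformed 30 min, then compound 30 min at room temperature; top concentration 110uM. AlphaScreen streptavidin donor/nickel chelate acceptor beads (10 ug/mL final), 20 min dark, signal read.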
* hit, by the source's call; ? = inconclusive; . = no result given; ! = repeats disagree; [ ] = dose if it differs, or a comment. Rows were chosen to be rich in hits. Some 10% of all compounds tested hit in one or more screens of this group. Unless noted, calls follow the shape of the dose curve; as a rule, active = well fitted inhibition curve with a large enough effect; inconclusive = small, poorly fitted or top-dose-only effect; inactive = no such curve, though single readings can be large or run the other way.

SMILES	JMJD2A Tudor inh	CtBP-E1A blk	G9a block	HP1b binding inh	Six1-Eya2 blk	BAZ2B inh
Cc1ccc2nc(CSc3nnc(-c4ccco4)o3)cc(=O)n2c1	-31%	2	?	26%	-2	56µM*
CCOC(=O)c1nn(-c2ccc(C)cc2)c(=O)cc1OCC(=O)Nc1ccc(OC)cc1	-35%	-19	-21%	23%	9	-5%
CC[C@H](NC(C)C)[C@H](O)c1ccc(O)c2[nH]c(=O)ccc12	.	.	17%[59 µM]	.	.	.
O=C(N/N=C1/CCS(=O)(=O)c2ccc(F)cc21)c1cccnc1	-8%	-1	-8%[12.7 µM]	43%	-3	-15%
O=C(CSc1ccccc1)Nc1ccccc1C(=O)O	-6%	3	-1%[59 µM]	21%	6	-1%
COCC(=O)N1CCC[C@@]2(CCN(c3ncccn3)C2)C1	.	.	-6%[12.7 µM]	.	.	.
O=C1NCCCC1C(=O)N/N=C/c1cc([N+](=O)[O-])ccc1O (stereo unspecified)	40µM*	-96*	47%[12.7 µM]	16%[57 µM]	-69*	50µM*
O=C(O)c1c[nH]c2ccc(F)cc2c1=O	79µM*	3	18µM*	-2%	1	56µM*
CCOc1cc(C2Nc3ccccc3C(=O)N2Cc2ccco2)ccc1OCc1ccccc1Cl (stereo unspecified)	-17%[57.1 µM]	.	.	11%[57 µM]	.	.
CC(=O)c1cc(-c2ccccc2)n(CC(=O)N2CCN(C3CCCC3)CC2)c1C	12%[11.4 µM]	-1	7%[12.7 µM]	-14%	-7	50µM*
Cc1ccc2c(C)cc(=S)[nH]c2c1	0%	.	50µM*	33%	-5	-18%
Cc1ccc(CNC(=O)Cn2c3ncccc3c(=O)n2-c2ccccc2)cc1	?	.	-1%[59 µM]	7%	.	3%
N#CC1=C(N)OC2=C(C(=O)CCC2)C1c1cc2c(cc1Br)OCO2 (stereo unspecified)	-23%	.	.	14%	5	-7%
Cc1ccc(NC(=O)CSc2nnc(Cc3csc(C)n3)o2)c(C)c1	-7%	-13	?	9%	9	3%
CN1CCC(N(C)S(=O)(=O)c2ccc(NC(=O)COc3ccc([N+](=O)[O-])cc3)cc2)CC1	-11%	-3	13µM*	24%	-6	?
CCOC(=O)[C@]12CCC=C1N(Cc1cccc3ccccc13)C(=O)[C@H](CC(=O)N1CCN(C(=O)c3ccco3)CC1)C2	.	-18	.	.	-3	.
Cn1c(C(C#N)C2=C(Cl)C(=O)N(c3ccccc3)C2=O)nc2ccccc21 (stereo unspecified)	.	.	14µM*	.	.	8.9µM*
COc1ccsc1NC(=O)OCc1ccc(Cl)cc1	?	.	50µM*	-16%	-4	?
Cc1ccc(Nc2nc(N3CCOCC3)nc(N3CCOCC3)n2)cc1	-14%	6	.	20%	7	2%
Cc1c(/C=C(\C#N)C(=O)Nc2cccc(Cl)c2)c2ccccc2n1Cc1ccccc1Cl	-23%	.	-39%[59 µM]	24%	.	-18%
Cc1ccc(Cl)cc1N1CCN(C(=O)CSc2ccsc2[N+](=O)[O-])CC1	?	-12	50µM*	-6%	-13	50µM*
Cc1cccc(N2C(=O)N(Cc3cccc(C#N)c3)c3ccccc3S2(=O)=O)c1	-12%	.	8%[59 µM]	20%	.	-6%
CCN(CC)c1ccc(/C=N/NC(=S)NCc2ccccc2)c(O)c1	-26%	?	-13%[59 µM]	-9%	?	22µM*
Cc1cc[n+](-c2[nH]c(=O)sc2/C=N/NC([S-])=Nc2ccccc2)cc1	?	-18	28µM*	?	?	?
COc1ccc(C(O)c2nc(-c3cc(F)cc(Cl)c3)cs2)cc1 (stereo unspecified)	.	10	.	.	14	.
SMILES	JMJD2A Tudor inh	CtBP-E1A blk	G9a block	HP1b binding inh	Six1-Eya2 blk	BAZ2B inh
COc1ccc(-c2nc3sc(CCNC(=O)C(=O)Nc4cc(C)cc(C)c4)c(C)n3n2)cc1	-15%	.	0%[59 µM]	21%	.	3%
Cc1ccc(/C=N/n2c(C)n[nH]c2=S)o1	5µM*	2	?	15%	1	-5%
COc1cc(C(=O)OCC(=O)c2cc(C)n(CC3CCCO3)c2C)cc(OC)c1C (stereo unspecified)	45µM*	-9	?	-13%	-18	50µM*
Cc1nn(-c2ccccc2)c(-n2cccc2)c1C(=O)NCCCN1CCN(c2ccccc2F)CC1	?	.	5%[59 µM]	-1%	.	-23%
Cc1ccc(CN(Cc2ccco2)C(=S)NCC(=O)O)cc1	-13%	5	32µM*	14%	3	-6%
CO/S(=N\S(=O)(=O)c1ccc(Cl)cc1)c1ccc([N+](=O)[O-])cc1 (stereo unspecified)	.	.	3.2µM*	.	.	.
O=C(NCCC1=CCCCC1)C1CCC(=O)N(Cc2cccc(C(F)(F)F)c2)C1 (stereo unspecified)	-9%	4	64%	28%	0	8%
CCOC(=O)CCCCC(=O)c1[nH]c(=O)[nH]c1CSc1nnc2c3cc(Br)ccc3n(C)c2n1	.	.	28µM*	.	.	-67%
CCC(CO)Nc1ccn2nc(-c3cccs3)cc2n1 (stereo unspecified)	.	-23	.	.	-13	.
Clc1ccc(Cn2c3c(c4ccccc42)CCc2cc4ccccc4nc2-3)cc1	68%[57.1 µM]	.	.	123%[57 µM]	.	.
CCN1CCn2c3c(c4cc(Br)ccc42)CCCC31 (stereo unspecified)	-35%	?	.	-7%	-16	.
Nc1c(C(=O)N2CCOCC2)sc(=S)n1-c1ccccc1	?	1	2.2µM*	-43%	-3	-9%
Cc1ccc(-c2nc(SC(C)C(=O)c3c(N)n(C)c(=O)n(C)c3=O)n[nH]2)cc1 (stereo unspecified)	-10%	-3	45µM*	23%	-11	12%
O=C(NC(=S)N1CCc2ccccc21)C1CCC1	-2%	6	?	17%	-11	-24%
Cc1cc(C)n(-c2nnc(C)n2/N=C/c2ccco2)n1	-12%	-13	7%	24%	9	10%
O=C1CCN(S(=O)(=O)c2ccccc2)C2CCCCC12 (stereo unspecified)	-25%[57.1 µM]	0	-28%	-5%	-2	-3%
CCOC(=O)C1CCCN(Cc2nc(N)nc(Nc3ccccc3OC)n2)C1 (stereo unspecified)	56µM*	-13	26%	38%	-1	?
O=C(NCc1ccncc1)[C@@H]1CCCN1C(=O)[C@H]1CCCN1C(=O)c1c(F)cccc1F	.	4	.	.	5	.
CN(C)S(=O)(=O)c1cc(NC2CC(=O)N(c3ccc(F)cc3)C2=O)ccc1Cl (stereo unspecified)	-11%	8	35µM*	45%	-2	-15%
CCCCCCCCN1C(=O)[C@H](CC(=O)NCc2ccccc2)C[C@@]2(C(=O)OC)CCCCC=C12	.	-7	.	.	-6	.
